# Records with an inconclusive call do not appear. Activity calls are given as the source filed them. Calls follow the shape of the dose curve; as a rule, active = well fitted inhibition curve with a large enough effect; inconclusive = small, poorly fitted or top-dose-only effect; inactive = no such curve, though single readings can be large or run the other way.
# Assay: P-glycoprotein substrates identified in KB-3-1 adenocarcinoma cell line, qHTS therapeutic library screen (AID 1346986); also: nearly all actives have a fitted effect of over 60% in size;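 also: potency is for cytotoxicity meaning loss of cell viability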
# Conditions: KB-3-1 parental cells viability, CellTiter-Glo, 72 h; series mostly up to 44.5 µM; activity change, negative = cytotoxicity: at the top concentration
# Protocol: The ATP-binding cassette transporters P-glycoprotein (P-gp) is known to limit brain penetration of many chemotherapy drugs. […] We used the CellTiter-Glo viability assay to test library compounds against the parental KB-3-1 human cervical adenocarcinoma cell line and the colchicine-selected sub-line KB-8-5-11 that over-expresses P-gp. KB-8-5-11 cells were also tested in the presence of a P-gp inhibitor (tariquidar) to assess reversability of transporter-mediated resistance. Of the tested compounds, a total of 90 P-gp substrates were identified including 55 newly identified P-gp substrates. Substrates were confirmed using an orthogonal killing assay against HEK-293 cells transfected with P-gp. As exemplars, we confirmed that AT7159 (cyclin-dependent kinase inhibitor); AT9283, (Janus kinase 2/3 inhibitor); ispinesib (kinesin spindle protein inhibitor); gedatolisib (PKI-587, phosphoinositide 3-kinase/mammalian target of rampamycin inhibitor); GSK-690693 (AKT inhibitor); and KW-2478 (heat shock protein 90 inhibitor) were substrates , and direct ATPase stimulation was assessed. ABCG2 was also found to confer high levels of resistance to AT9283, GSK-690693 and gedatolisib, while ispinesib, AT7519 and KW-2478 were weaker substrates.
# The HeLa derivative cell line, KB-3-1, and its colchicine-selected, P-gp-overexpressing subline, KB-8-5-11 were maintained in DMEM with 10% FCS and Pen/Strep with glutamine at 37 degree C in 5% CO2. For KB-8-5-11 cells, colchicine was added to the medium at a concentration of 100 ng/mL. HEK-293 cells transfected with empty vector (pcDNA) or vector containing human ABCB1 (MDR-19) or ABCG2 (R-5) have been described previously (Robey, Lin, Qiu, Chan & Bates, 2011) and were maintained in EMEM supplemented with 10% FCS, Pen/Strep and glutamine with 2 mg/ml G418 to select for the expression of the transporter. Cultures were confirmed to be free of mycoplasma infection using the MycoAlert Mycoplasma Detection Kit (Lonza, Walkersville, MD). For the screen, assay medium was identical to culture medium except for KB-8-5-11 where colchicine was excluded from the medium.
# All cell lines were plated into 1536-well plates at 500 cells/well in 5 uL media. Compounds were then pinned in dose-response using a 1536-head pin tool (Kalypsis, San Diego, CA) and plates were incubated at 37 degree C in 5% CO2 for an additional 72 h. CellTiter-Glo reagent (Promega) was dispensed into the wells, incubated for 5 min and luminescence was read on a ViewLux instrument (Perkin-Elmer). Cytotoxic compounds were defined as those that yielded a curve class of -1.1, -1.2, -2.1, -2.2, -2.3, or -2.4, a maximum response of >50% and an AC50 of < 10 uM. Cherry-picked hits from screening analysis were tested with both the KB pair of cell lines, and the pcDNA (empty vector control) and MDR-19 (P-gp overexpressing) pair were tested, in the absence and presence of tariquidar.
# Potency is read from the fitted curve at half-maximal effect.
Compound,Potency,outcome
CCNC(=O)C#Cc1ccc2c(C(=Nc3ccc(CN(C)C)cc3)c3ccccc3)c(O)[nH]c2c1,0.0517 µM (active),
CCOc1ccc(-n2c(C(C)N(Cc3cccnc3)C(=O)Cc3ccc(F)c(C(F)(F)F)c3)nc3ncccc3c2=O)cc1 (stereo not given),,inactive
NC(=O)c1ccccc1Nc1ccnc(Nc2cccc(O)c2)n1,1.3 µM (active),
CCC(C)C(=O)OC12C(OC(C)=O)C(C)C3(O)C(C=C(CO)CC4(O)C(=O)C(C)=CC43)C1C2(C)C (stereo not given),,inactive [at 17.4 µM]
CC/C(C)=C/C(=O)OC1C(OC2(C)CCC3C(C4C(C)CCC42)C3(C)C)OC(C)C(O)C1O (stereo not given),,inactive [at 17.4 µM]
CC(=O)O[C@@H]1CC2C(C)(C)C(=O)C=C[C@]2(C)C2CC[C@@]3(C)[C@H](c4ccoc4)OC(=O)[C@H]4O[C@]43[C@@]21C (stereo not given in full),,inactive [at 17.4 µM]
N#Cc1cc(-c2ccnc(Nc3ccc(N4CCOCC4)cc3)n2)ccc1OC1CCOCC1,13 µM (active),
C=C1C(=O)O[C@@H]2C[C@]3(C)[C@@H](CCC(C)O)[C@@H]3C[C@H]12 (stereo not given in full),,inactive
CC(=O)C=C=C1C(C)(C)CC(O)CC1(C)O[C@@H]1O[C@H](CO[C@H]2OC[C@](O)(CO)[C@H]2O)[C@@H](O)[C@H](O)[C@H]1O (stereo not given in full),,inactive [at 17.4 µM]
CC(=O)O[C@@H]1CC2C(/C=C(\C)C(=O)[C@@]3(O)C[C@@H](C)[C@H](OC(=O)c4ccccc4)C3/C=C/1C)C2(C)C (stereo not given in full),,inactive [at 17.4 µM]
C[C@@H]1O[C@@H](O[C@H]2[C@@H]3C=CO[C@@H](O[C@@H]4O[C@H](CO)[C@@H](O)[C@H](O)[C@H]4O)[C@@H]3[C@@]3(CO)O[C@@H]23)[C@H](O)[C@H](OC(=O)/C=C/c2ccccc2)[C@H]1O,,inactive [at 17.4 µM]
CC(=O)O[C@@H]1C2=C(O)C(=O)[C@](C)(OC(C)=O)C(=O)C2=CO[C@@]12O[C@@H](C)CC[C@H]2OC(C)=O,,inactive [at 17.4 µM]
N#Cc1ccnc(Nc2cc(C3CCN(C4COC4)CC3)cc(N3CCC(F)(F)C3)n2)c1,6.51 µM (active),
CC1(C)CCC2(C(=O)OC3OC(COC4OC(CO)C(O)C(O)C4O)C(O)C(O)C3O)CCC3(C)C(=CCC4C5(C)CCC(OC6OCC(O)C(O)C6O)C(C)(C)C5CCC43C)C2C1O (stereo not given),,inactive [at 9.29 µM]
CC(C)S(=O)(=O)c1ccc2nccc(Nc3ccc4scnc4c3)c2c1,,inactive
Cc1c(F)ccc(C(=O)Nc2cc([N+](=O)[O-])ccc2N2CCN(C)CC2)c1Cl,,inactive
C=C(C)C(=O)O[C@H]1[C@H]2C(=C)C(=O)O[C@@H]2/C=C(\CO)CC/C=C(/C=O)[C@@H]1O,,inactive
C=C1CC[C@@H]2[C@](C)(CO)[C@H](O)CC[C@@]2(C)[C@@H]1CC(O)C1=CCOC1=O (stereo not given in full),,inactive
Cn1sc(=O)n(Cc2ccccc2)c1=O,7.31 µM (active),
CC(=O)OC1C(O)CC2(C)C(CCC3(C)C2CC=C2C4C5(CCC(CO[C@@H]6O[C@H](CO)[C@@H](O)[C@H](O)[C@H]6O)(OC5=O)C4(C)O)C(O)CC23C)C1(C)C (stereo not given in full),,inactive [at 17.4 µM]

Compound,Potency,outcome
O=C(c1cc(Cc2n[nH]c(=O)c3ccccc23)ccc1F)N1CCCNCC1,,inactive
CO[C@@H]1[C@H](O)CCC2(CO2)[C@H]1[C@@]1(C)O[C@@H]1CC=C(C)C (stereo not given in full),,inactive
COc1cc(/C=C2\CC[C@H]3COC[C@@H](c4cc(F)c(F)c(F)c4)N3C2=O)ccc1-n1cnc(C)c1,,inactive
COc1ccc2[nH]c(=O)c3c(c2c1)OC(C)(C)C=C3,,inactive
CC(=O)OCC(=O)[C@@]12O[C@@H]1C[C@H]1[C@@H]3CC=C4C[C@@H](O)CC[C@]4(C)[C@H]3CC[C@@]12C,,inactive
O=C(CSc1nc2ccccc2c(=O)n1-c1ccccc1)Nc1ccc2c(c1)CCC2,,inactive
COc1ccc(C2=NC(c3ccc(Cl)cc3)C(c3ccc(Cl)cc3)N2C(=O)N2CCNC(=O)C2)c(OC(C)C)c1 (stereo not given),,inactive
N#Cc1ccc2ncnc(NCCc3ccccc3)c2c1,16.4 µM (active),
C1=C/COCc2cc(ccc2OCCN2CCCC2)Nc2nccc(n2)-c2cccc(c2)COC/1,4.61 µM (active),
C=C1C(=O)OC2CC3(C)C(O)C(=O)C=C(C)C3CC12 (stereo not given),,inactive
C=C1C(=O)O[C@@H]2[C@H]1CC[C@H](C)[C@]1(CCC(=O)O1)C2(C)O (stereo not given in full),,inactive
Cc1nc(NC(=O)N2CCC[C@H]2C(N)=O)sc1-c1ccnc(C(C)(C)C(F)(F)F)c1,11.6 µM (active),
CN(CC1COCCO1)S(=O)(=O)Nc1ccc2ccc3ncc(-c4cnn(C)c4)cc3c(=O)c2c1 (stereo not given),11.6 µM (active),
COc1cc2ncnc(Nc3cccc(I)c3)c2cc1OC,6.51 µM (active),
NC(=O)c1cccc2[nH]c(-c3ccc(C4CCCN4)cc3F)nc12 (stereo not given),,inactive
CC1=CC2/C=C(\C)CCC(O)C/C=C/C(=O)OC23C(=O)NC(CC(C)C)C3C1C (stereo not given),,inactive [at 17.4 µM]
C[C@H](Nc1ncnc2nc[nH]c12)c1cc2cccc(Cl)c2c(=O)n1-c1ccccc1,20.6 µM (active),
CC(=O)O[C@@H]1CC[C@@]2(C)C(CC[C@]3(C)C2[C@H](O)C=C2[C@H]4[C@@H](C)[C@H](C)CC[C@]4(C)CC[C@]23C)[C@@]1(C)C(=O)O (stereo not given in full),,inactive [at 17.4 µM]
C=C1C(=O)OC[C@@H]1C/C=C(\C)CC1CC(C)C(=O)O1 (stereo not given in full),,inactive
COc1ccc(-c2c(C)nn3c(NCCN4CCOCC4)cc(C)nc23)cc1OC,,inactive

# From PubChem BioAssay (NCATS)
